Screening data: PubChem, National Center for Advancing Translational Sciences (NCATS)
Most compounds without a hit are left out; they make up all but 2.4% or so of the library.
TDP1 block – blocks human tyrosyl-DNA phosphodiesterase 1; Q9NUW8; recombinant TDP1, AlphaScreen DNA substrate cleavage; Potency, µM (doses to about 130 µM), for the others: top-dose activity change, negative = inhibition, hits mostly inhibitors; 350,000 compounds, 0.28% hits; AID 485290; also: % is scaled to controls: 0 for no effect and ±100 for the full control effect; nearly all actives have a fitted effect of over 40% in size
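Here, a 5' biotin and 3' phosphotyrosine-FITC DNA oligonucleotide reports Tdp1 activity: intact substrate bridges AlphaScreen beads, while cleavage leaves a 3' phosphate and drops signal. All incubations at room temperature.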
POLK inh – DNA polymerase kappa (human) inhibition; Potency, µM (highest dose often 107 µM), for the others: at the top dose activity, negative = inhibition, most hits filed as inhibitors; 400,000 compounds, 0.53% hits; AID 588579; Q9UBT6; purified Pol kappa, fluorescent DNA synthesis assay, 10 min; also: % is scaled to controls: 0 for no effect and ±100 for the full control effect
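First, compounds were pin-transferred onto 10 nM Pol kappa. After 15 min at room temperature, substrate was added to 50 nM final. Fluorescence was then measured kinetically at 0 and 10 min.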
POLI inh – blocks human DNA polymerase iota activity | Q9UNA4 | Pol iota fluorescent replication assay, 10 min | Potency, µM (highest dose often 115 µM), inactives show at the highest dose activity, negative = inhibition, hits mostly inhibitors | 390,000 compounds, 1% hits | AID 588590
Target sequence (Q9UNA4 whole entry, looked up): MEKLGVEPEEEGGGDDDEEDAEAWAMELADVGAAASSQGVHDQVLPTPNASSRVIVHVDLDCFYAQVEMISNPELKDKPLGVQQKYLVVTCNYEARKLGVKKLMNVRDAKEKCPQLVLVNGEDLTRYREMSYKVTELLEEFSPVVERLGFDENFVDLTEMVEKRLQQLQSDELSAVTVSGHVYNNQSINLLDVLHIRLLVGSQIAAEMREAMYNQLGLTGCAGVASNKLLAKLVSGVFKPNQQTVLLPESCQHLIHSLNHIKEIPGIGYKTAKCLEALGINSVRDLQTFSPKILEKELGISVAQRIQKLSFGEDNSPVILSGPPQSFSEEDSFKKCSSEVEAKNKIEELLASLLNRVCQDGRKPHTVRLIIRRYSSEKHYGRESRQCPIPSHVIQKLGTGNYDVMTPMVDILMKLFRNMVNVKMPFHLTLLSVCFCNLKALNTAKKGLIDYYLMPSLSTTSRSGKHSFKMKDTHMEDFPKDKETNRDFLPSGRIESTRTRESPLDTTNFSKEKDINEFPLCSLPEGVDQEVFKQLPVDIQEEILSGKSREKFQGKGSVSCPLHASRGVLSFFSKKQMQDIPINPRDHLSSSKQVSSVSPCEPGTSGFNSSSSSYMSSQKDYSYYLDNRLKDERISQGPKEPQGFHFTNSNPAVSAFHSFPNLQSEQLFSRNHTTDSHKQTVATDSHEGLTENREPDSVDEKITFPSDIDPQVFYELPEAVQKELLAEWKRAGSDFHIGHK
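Pol iota at 10 nM preincubated 15 min with compounds at room temperature; reaction started with fluorescent substrate, 50 nM final. Fluorescence read kinetically at 0 and 10 min; buffer-only wells as negative control.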
Pol beta inh – blocks human DNA polymerase beta activity | Pol beta primer extension/strand displacement, fluorescence kinetic | Potency, µM (series often up to 114 µM), for inactives: at the top dose activity change, negative = inhibition, actives largely listed as inhibitors | 340,000 compounds, 1.3% hits | AID 485314; also: % is scaled to controls: 0 for no effect and ±100 for the full control effect
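Curves were derived by four-parameter Hill fits of normalized qHTS data. The kinetic fluorescent primer-extension read was taken at 0 and 10 min after 50 nM substrate, following a 15 min room-temperature preincubation of 10 nM enzyme with compounds.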
Pol eta inh – inhibitors of human DNA polymerase eta; Q9Y253; recombinant Pol eta, fluorescent DNA replication assay; Potency, µM (titrated, usually from 114 µM), for inactives: top-dose activity change, negative = inhibition, most hits filed as inhibitors; 390,000 compounds, 1.2% hits; also: % is scaled to controls: 0 for no effect and ±100 for the full control effect
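Pol eta (10 nM) was preincubated with compounds for 15 min at room temperature, after which fluorescent replication substrate (50 nM final) was added to start the reaction. Fluorescence was read kinetically at 0 and 10 min.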
* = called active by the depositor; ? = inconclusive; nt = no result given; [ ] = remark or other dose. Calls follow the shape of the dose curve; as a rule, active = well fitted curve in the direction sought with a large enough effect; inconclusive = small, poorly fitted or top-dose-only effect, or another doubt; inactive = no such curve, though single readings can be large; an effect the other way counts as inactive or inconclusive. Potency is read from the fitted curve at half-maximal effect.

SMILES | TDP1 block | POLK inh | POLI inh | Pol beta inh | Pol eta inh
Cc1cc(Cl)ccc1NS(=O)(=O)c1cc2[nH]c(=O)c(=O)[nH]c2cc1C | -2% | -9% | 16% | 39% | -8%
COC1=C(Nc2ccc(OC)cc2)C(=O)c2ccccc2C1=O | 12% | -5% | ? | ? | -8%
O=C(COC(=O)c1ccccc1)NCc1ccco1 | nt | ? | 28µM* | 25µM* | 13µM*
CN1CCN(S(=O)(=O)c2cccc(C(=O)Nc3sccc3C(N)=O)c2)CC1 | -1% | ? | 45µM* | nt | 45µM*
O=c1c(Cl)c(N2CCCCC2)cnn1-c1nc2ccccc2[nH]1 | 4% | -9% | 12% | -5% | 0%
C#CCOCCOCCOCCNc1nc(N2CCN(C(=O)CCCCCCCCCCNC(=O)[C@@H](CCC(=O)O)n3cc(CCCCCN)nn3)CC2)nc(N2CCN(C(=O)CCCCCCCCCCNC(=O)[C@H](CCCCN)n3cc(C[C@@H](C)CC)nn3)CC2)n1 | 6% | 16% | 3% | nt | 89µM*
C/C(CC(=O)Nc1cccc(Cl)c1Cl)=N\NC(=O)c1ccccc1C | 6% | 1% | 9% | 50µM* | -12%
C[C@@H]1NC(=O)c2cc([N+](=O)[O-])cc(I)c2OCC[C@@H](C(=O)NC(CC(=O)O)C(N)=O)NC(=O)[C@H](CCC(=O)O)NC1=O (some centres undefined) | -3% | ? | ? | -7% | 18µM*
COc1ccc(OC)c(CCNC(=O)CSc2ccsc2[N+](=O)[O-])c1 | 0% | ? | 45µM* | -11% | 40µM*
Cc1cccc(NC(=O)CN2C(=O)S/C(=C\C(=O)Nc3ccc(Cl)cc3)C2=O)c1 | -2% | -20% | -13% | -15% | -21%
Cc1cc2ccccn2c1C(=O)c1ccc(N/N=C/c2ccc(C(=O)O)cc2)c([N+](=O)[O-])c1 | nt | -10% | ? | ? | 35µM*
CCc1sc(C(=O)NCCc2ccc(S(N)(=O)=O)cc2)cc1C | 1% | -14% | ? | 83% | -7%
CCC1=C(c2ccc(C)cc2)S(=O)(=O)N=C1N1CCC(C(=O)Nc2ccccc2C(=O)OC)CC1 | 10% | 0% | 14% | 3% | nt
COc1ccc(S(=O)(=O)N2CCc3ccccc32)cc1C(=O)Nc1ccc(C(N)=O)cc1 | -12% | -10% | 89µM* | nt | -12%
C=CCn1c(SCC(C)=O)nc2scc(-c3ccco3)c2c1=O | 8%[0.0935 µM] | ? | ? | 10µM* | 40µM*
CCOC(=O)c1c(S(=O)(=O)NCC(=O)Nc2ccc(F)cc2C)c(C)n(C)c1C | 3% | 2%[60.1 µM] | 11% | -22% | 79µM*
CCOc1ccc(C(c2c(C)[nH]n(-c3ccccc3)c2=O)c2c(C)[nH]n(-c3ccccc3)c2=O)cc1OC | nt | -25% | 0.71µM* | -1% | -2%
Cc1cccc(CSCc2ccc(C(=O)O)o2)c1 | nt | -8% | 2% | 19% | -14%
COC(=O)C[C@H]1c2ccccc2C2=C(C[C@@H](C)[C@H]3C(=O)N(c4ccccc4)C(=O)[C@@H]23)N1C(=O)OC | 16%[12.3 µM] | nt | nt | nt | nt
C(=C\c1ccccn1)/c1ccccc1 | nt | -15% | 30% | nt | nt
CCOC(=O)C1=C(O)/C(=C/c2ccc(-c3ccccc3C(=O)O)o2)SC1=Nc1ccc(C)cc1 | 6% | 40µM* | ? | 3% | 22µM*
Cc1[nH][nH]c(=O)c1C(c1c(C)[nH][nH]c1=O)c1cn(Cc2ccccc2Cl)c2ccccc12 | 10% | -15% | 5.6µM* | -15% | ?
CC(C)N1CCN(Cc2ccccc2-c2ccco2)CC1CCO (centres undefined) | 6% | 14%[60.1 µM] | 13% | 9% | -9%
COc1ccc(Cc2nc3ccc(S(=O)(=O)N4CCOCC4)cc3[nH]2)cc1 | 0% | -8% | 79µM* | 23% | -1%
CCCCCCc1cc2cc(C(=O)NC)c(=N)oc2cc1O | 0% | -14% | 39% | 2% | -20%
SMILES | TDP1 block | POLK inh | POLI inh | Pol beta inh | Pol eta inh
CCc1ccc(NC(=O)CS(=O)CC(=O)Nc2ccc(F)cc2F)cc1 (centres undefined) | nt | -22% | ? | 40µM* | -4%
O=C(O)c1ccc(C=NN=Cc2ccco2)cc1 | nt | -16% | -15% | nt | 9%
CC(=O)Nc1ccc(-n2cc3c(c2-c2ccc(C)cc2)c(=O)n(C)c(=O)n3C)cc1 | 6% | -22% | -3% | 5% | 1%
O=C1NC(=S)S/C1=C\c1cc2ccccc2nc1N1CCCCC1 | 3% | -4% | -9% | ? | 40µM*
NC(=O)c1ccc(NC(=O)COC(=O)c2cc3c(s2)CCC3)cc1 | 7.1µM* | ? | 79µM* | nt | 11µM*
Cc1cc(/C=C2\C(=N)N3N=C(S(C)(=O)=O)SC3=NC2=O)c(C)n1Cc1ccccc1 | 0% | -8% | ? | ? | 35µM*
COc1ccc(C2Nc3ccccc3C(=O)N2Cc2cccc(C(F)(F)F)c2)cc1COc1ccc(NC(C)=O)cc1 (centres undefined) | 2% | nt | nt | nt | nt
CCOCCCNC(=O)c1cc2c(-c3ccc(Cl)cc3)nn(C)c2s1 | 1% | -9% | 7% | 4% | -9%
CCc1nc2sc3c(N4CCC(C)CC4)ncnc3c2c2c1CCCC2 | -3% | -18% | 14% | -17% | -7%
COc1ccc(NC(=O)CN2C(=O)S/C(=C/c3cccn3-c3ccc(C(=O)O)cc3)C2=O)cc1 | 20µM* | nt | nt | ? | nt
CC(=O)c1ccc(NC(=O)CCCc2nc(-c3cccc(C)c3)no2)cc1 | 0% | 5% | 110% | 10% | -17%
CCCOC(=O)N1CCN(/[N+]([O-])=N/Oc2ccc([N+](=O)[O-])cc2[N+](=O)[O-])CC1 | 11% | -8% | ? | nt | nt
CCn1c(C)nc2cc(C(=O)N/N=C/c3cccc(O)c3O)ccc21 | nt | ? | 25µM* | ? | -23%
O=C(CC(Cl)(Cl)Cl)N1CCN(/[N+]([O-])=N/Oc2ccc([N+](=O)[O-])cc2[N+](=O)[O-])CC1 | nt | -9% | ? | nt | nt
O=C1CC(c2cccc(Cl)c2Cl)c2cc3c(cc2N1)OCCO3 (centres undefined) | -3% | 11% | ? | 7% | -13%
COC(=O)c1ccsc1NC(=O)c1cccc(OC)c1 | nt | -5% | 89µM* | -1% | -25%
COc1ccc(CCNC(=O)CCS(=O)(=O)c2cc(Br)cc3c2N(C(C)=O)CC3)cc1OC | 9% | -10% | -7% | -1% | -3%
COCCCCOc1cc2nc(N3CCCN(C)CC3)nc(NC3CCN(C)CC3)c2cc1OC | nt | -3% | 24% | nt | nt
N#Cc1nc(NCC(F)F)c2ncn(-c3cc(F)cc(F)c3)c2n1 | -1% | nt | nt | nt | nt
CCc1ccc(OCC(=O)NNC(=S)NC(=O)C2CC2)c(Br)c1 | 5% | -11% | 36% | 17% | -10%
C=CCNC(=O)[C@@H]1CSC2c3ccc(OC)c(OC)c3C(=O)N21 (some centres undefined) | nt | -6% | 40µM* | -17% | ?
COc1ccc(CCN2C(=O)C3C4CC(C5C(C(=O)NN)=NOC45)C3C2=O)cc1OC (centres undefined) | 3% | -2% | 18% | 20% | -11%
COc1ccc(C2Nc3ccccc3C(=O)N2Cc2cccc(Cl)c2)cc1COc1ccc(NC(C)=O)cc1 (centres undefined) | 1% | nt | nt | nt | nt
